Laboratory results reported in PubChem BioAssay AID1985 (Southern Research Specialized Biocontainment Screening …, 2009).
Out of some 2,300 compounds screened, about 1,000 (43%) were called active. No rule for the calls is given here. The set was probably picked from earlier hits. The list shows a part of the results. A call without a number means that no potency is given here. Potency and affinity values are given separately.

experiment: modified counter assay using GFP fluorescence, PhoP regulon inhibitor project, dose response (AID 1985); settings: S. Typhi, 4 h; series mostly up to 150 µM

Row | Structure (SMILES) | outcome
1 | C#CCOCCOCCOCCNc1nc(N2CCN(C(=O)C(Cc3ccc(O)cc3)n3cc(C(N)CC(C)C)nn3)CC2)nc(N2CCN(C(=O)C(Cc3cc4ccccc4[nH]3)n3cc(C(N)Cc4ccc(O)cc4)nn3)CC2)n1 (stereo unspecified) | inactive
2 | C#CCOCCOCCOCCNc1nc(N2CCN(C(=O)[C@H](Cc3ccc(O)cc3)n3cc([C@@H](N)C(C)CC)nn3)CC2)nc(N2CCN(C(=O)[C@H](Cc3cc4ccccc4[nH]3)n3cc([C@@H](N)Cc4ccc(O)cc4)nn3)CC2)n1 (stereo partly specified) | inactive
3 | C#CCOCCOCCOCCNc1nc(N2CCN(C(=O)[C@H]([C@@H](C)CC)n3cc([C@@H](N)CO)nn3)CC2)nc(N2CCN(C(=O)[C@H](Cc3cc4ccccc4[nH]3)n3cc([C@@H](N)Cc4ccc(O)cc4)nn3)CC2)n1 | inactive
4 | O=C(O)c1[nH]c2ccc(Br)cc2c1CCN1C(=O)c2cccc([N+](=O)[O-])c2C1=O | inactive
5 | Cc1ccc(CCNC(=O)c2cc(S(=O)(=O)N3CCCCC3)c[nH]2)cc1 | inactive
6 | CCOC(=O)c1ccc(NC(=O)CSc2nc(N3CCOCC3)nc(N3CCOCC3)n2)cc1 | inactive
7 | CN1CCN(c2ccc(NC(=O)CSc3ccccc3)cc2F)CC1 | inactive
8 | Cn1cnnc1SCC(=O)Nc1ccc2nc(SCc3ccccc3)sc2c1 | inactive
9 | CCOc1ccccc1NC(=O)CSc1nc(N)c(C#N)cc1C#N | inactive
10 | O=C(Nc1ccc2c(c1)OCCO2)C1CCCN1C(=O)Nc1ccc(F)cc1 (stereo unspecified) | inactive
11 | C/C=C/c1ccc(OCc2cc(=O)n3cc(C)ccc3n2)c(OC)c1 | inactive
12 | CCN(CCCNC(=O)c1cn(CC)c2ccc(S(=O)(=O)N(C)C)cc2c1=O)c1cccc(C)c1 | inactive
13 | Cc1ccc(CCN2C(=O)CCC2(C)C(=O)NC2CCCC2)cc1 (stereo unspecified) | inactive
14 | O=C(NCc1ccccc1)N[C@@H](Cc1c[nH]c2ccccc12)C(=O)O | inactive
15 | Cc1c(-n2cc(C(=O)c3ccccc3O)cc(C#N)c2=O)c(=O)n(-c2ccccc2)n1C | inactive
16 | Cc1c(NC(=O)OCc2ccccc2)c(=O)n(-c2ccccc2)n1C | inactive
17 | COc1ccc(NC(=O)CC2Sc3ncnn3C2=O)cc1 (stereo unspecified) | inactive
18 | Cc1ccc(NC(=O)c2sccc2C)cc1[N+](=O)[O-] | inactive
19 | N=c1sc2c(n1Cc1ccccc1)CCCC2 | inactive
20 | Cc1cc(NC(=O)/C=C/C(=O)N(c2ccccc2C)C(C(=O)NC2CCCC2)c2ccc(F)cc2)no1 (stereo unspecified) | inactive
21 | C[C@@H](NC(=O)[C@@H]1Cc2ccccc2CN1)C(=O)NCC1CCCO1 (stereo partly specified) | inactive

Row | Structure (SMILES) | outcome
22 | COc1ccc(Nc2c3c(nc4ccc(C)cc24)CCC3)cc1 | inactive
23 | CC1CCN(C(=O)COc2ccc(Nc3ccccc3)cc2)CC1 | inactive
24 | CC(C)(C)Nc1c2ccccc2nc2ccccc12 | inactive
25 | CCOc1ccc(NC(=S)Nc2cc(C)[nH]n2)cc1 | inactive
26 | COc1ccccc1Nc1cc(C(=O)NCc2cccnc2)c2ccccc2n1 | inactive
27 | COc1c(C(=O)N2CCCC2)ccc2ccccc12 | inactive
28 | CCOC(=O)c1ccc(NC(=O)C2CCC(CNc3c(N4CCOCC4)c(=O)c3=O)CC2)cc1 (stereo unspecified) | inactive
29 | CCCCNC(=O)CCC(=O)Nc1ccc2nc(N3CCC(C)CC3)cc(C)c2c1 | inactive
30 | COc1ccc(N=CC2=C(Nc3ccc(OC)cc3)c3c(C)nn(-c4ccccn4)c3CC2)cc1 | inactive
31 | CCO[C@H]1OC(C(=O)O)=C[C@@H](c2ccccc2)[C@@H]1CCCO | inactive
32 | Clc1ccc2c(c1)C(N1CCNCC1)Cc1ccccc1S2 (stereo unspecified) | inactive
33 | O=C(NCc1ccco1)C1CCN(C(=O)c2cc3sccc3n2Cc2ccc(Cl)cc2)CC1 | inactive
34 | Cc1ccc2nc(/C(C#N)=C\c3ccc(N4CCCCC4)c([N+](=O)[O-])c3)[nH]c2c1 | inactive
35 | C#CCOCCOCCOCCNc1nc(N2CCN(C(=O)CCCCCCCCCCNC(=O)[C@H](CCCCN)n3cc(CCO)nn3)CC2)nc(N2CCN(C(=O)CCCCCCCCCCNC(=O)[C@H](CCCCN)n3cc(CCO)nn3)CC2)n1 | inactive
36 | CCOC(=O)c1cc(-c2ccncc2)nc2c1c(C)nn2-c1ccccn1 | inactive
37 | CN(C)/C=N/c1ncc(C(=O)c2ccc(Cl)cc2)s1 | inactive
38 | Nc1ccc(N=Nc2ccccc2)c(N)n1 | inactive
39 | Cc1ccc(C)c(Nc2cc(C)nc3ccccc23)c1 | inactive
40 | Cc1cc(-c2nc3ccccc3o2)c2ccccc2n1 | inactive
41 | Nc1nc2ccccc2cc1-c1cccs1 | inactive
42 | Nc1nn2cc(-c3ccccc3)nc2c2ccccc12 | inactive

Row | Structure (SMILES) | outcome
43 | CCCN(C(=O)CSc1nc2ccccc2n1CC)C1CCS(=O)(=O)C1 (stereo unspecified) | inactive
44 | CCOc1ccc(-c2ccc(SCC(=O)N3CCOCC3)nn2)cc1 | inactive
45 | CCCCc1cc(=O)oc2cc(C)cc(OCC(=O)NCC3CCC(C(=O)O)CC3)c12 (stereo unspecified) | inactive
46 | Clc1ccc2c(c1)c1cc(Cl)ccc1n2CN1CCOCC1 | inactive
47 | CC(C)C(NC(=O)c1ccc(Cl)cc1)C(=O)NCC1CCCO1 (stereo unspecified) | inactive
48 | Cc1ccc(N(CC(=O)Nc2c(C)n(C)n(-c3ccccc3)c2=O)S(C)(=O)=O)cc1C | inactive
49 | OCC[C@H]1C[C@H](O)[C@@H](O)[C@@]2(Cc3ccccc3CO2)O1 | inactive
50 | O=C(NC1(C(F)(F)F)C(=O)Nc2c1c(=O)[nH]c(=O)n2-c1ccccc1)c1ccncc1 (stereo unspecified) | inactive
51 | Cc1ccn2cc(-c3ccc4c(c3)NC(=O)CO4)nc2c1 | inactive
52 | Cc1csc2ncc(C(=O)Nc3ccon3)c(=O)n12 | inactive
53 | Cc1cccc(NC(=O)C2CCCN2S(=O)(=O)c2ccc3c(c2)n(C)c(=O)c(=O)n3C)c1 (stereo unspecified) | inactive
54 | CC(=O)Nc1ccc(S(=O)(=O)Nc2nc3ccccc3nc2Nc2cccc(S(N)(=O)=O)c2)cc1 | inactive
55 | Cc1cccc(NCN2C(=O)c3ccccc3C2=O)c1 | inactive
56 | Cc1cc(C)c(S(=O)(=O)Nc2cccnc2)c(C)c1 | inactive
57 | Cc1ccc(NNS(=O)(=O)c2ccc(C)cc2)cc1 | inactive
58 | CCOc1ccccc1NC(=O)NS(=O)(=O)c1ccc(C)cc1 | inactive
59 | CC(C)NC(=O)Nc1ccc(Br)cc1Cl | inactive
60 | CC1CC(C)CN(C(=O)c2ccc(NC(=O)c3ccc(=O)[nH]c3)cc2)C1 (stereo unspecified) | inactive
61 | COCCNC(=O)CN(C(=O)CCC(=O)Nc1ccccn1)c1ccc(F)c(Cl)c1 | inactive
